The results in this text go back to ChEMBL document CHEMBL3988442, “University of Dundee, Small-Polar-MMV Screening Library” (2021).

The test deals with T1, Proteasome subunit beta (Trypanosoma cruzi) (UniProt O96673).
T1 sequence (whole entry): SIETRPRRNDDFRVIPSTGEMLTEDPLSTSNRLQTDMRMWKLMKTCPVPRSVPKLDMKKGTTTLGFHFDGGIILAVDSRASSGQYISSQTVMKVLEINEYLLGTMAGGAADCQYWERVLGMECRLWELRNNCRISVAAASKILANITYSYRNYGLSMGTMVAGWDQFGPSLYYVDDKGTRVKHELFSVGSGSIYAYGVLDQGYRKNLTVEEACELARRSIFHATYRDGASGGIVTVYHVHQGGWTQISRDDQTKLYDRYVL
As to the kind of experiment: Trypanosoma cruzi proteasome chymotrypsin-like activity (TcProtChymo) assay. Type of test: functional. Also noted: scale not given: in the data most compounds retested in dose-response had high values. Conditions: 9.37 µM.
In the case of `CCn1nc(C(=O)N2CCCC(n3cncn3)C2)ccc1=O` (centres undefined), the Percent Effect amounted to 9.78%.
Consider `CNc1nc(C)c(C(=O)N2CCCCC2CN2CCCCCC2)s1` (centres undefined), for which the Percent Effect came to 8.72%.
Turning to `CCOCC(=O)N1C[C@@H](O)[C@H](N(C)Cc2ccc(OC)cc2)C1`, the Percent Effect amounted to 9.05%.
In the case of `c1cnc(NCc2ncn3c2CN(Cc2cccnc2)CCC3)nc1`, the Percent Effect was 8.03%.
Consider `O=C1CCSCC(C(=O)N2CCOCC2)N1` (centres undefined), for which the Percent Effect is 5.5%.
As to `O=C(COCc1nc(-c2ccncc2)no1)N1CCCCCC1`, the Percent Effect came out at 8.65%.
Take `CCc1csc(C2CCCN(C(=O)c3cnn(CC)c3)C2)n1` (centres undefined): the Percent Effect amounted to 6.04%.
On to `COc1ccc(CCC(=O)Nc2cccnc2N2CCCC2)cc1Br`, for which the Percent Effect turned out to be 3.42%.
For the compound `CC(=O)c1ccc(N2CCCC(CO)(CCOc3ccccc3)C2)nc1` (centres undefined), the Percent Effect came out at 19.5%.
The result for `c1cncc(C2COC3(CCN(CC4CC4)CC3)C2)c1` (centres undefined) reads 12.9%; that for `Cc1ccc2c(n1)N(CCn1cccn1)CCN(C(=O)NC1CC1)C2`, 18.1%.
For `Cc1cnn(C2CCCN(C(=O)c3cnc4ccccc4n3)C2)c1` (centres undefined), the Percent Effect was 1.62%.
The same measure for `CCCc1cc(=O)n(CC(N)=O)c(-n2nc(C)cc2C)n1`: 10.1%; for `Cc1cc(C)n(C2CCCN(C(=O)c3cc(C4CC4)on3)C2)n1` (centres undefined): 13.8%.
The same measure for `Cc1ccc(Nc2nccc(C3CCCN(CC(=O)N(C)C)C3)n2)nc1` (centres undefined): 13.8%; for `CC(C)c1cccc(CSc2nnc(CN3CCCC3=O)o2)n1`: -0.174%.
The result for `N#Cc1ccc(OCCN2CCc3c(ncn3C3CC3)C2)cc1` reads 7.26%.
`O=C(NCc1nncn1-c1ccccc1)C1CC(=O)N(CC2CC2)C1` (centres undefined): the Percent Effect was -0.901%.
Take `CCc1nccn1C1CCCN(C(=O)Cc2n[nH]c3ccccc23)C1` (centres undefined): the Percent Effect was -0.858%.
In the case of `CN(Cc1ccsc1)C(=O)c1cccc(NS(C)(=O)=O)c1`, the Percent Effect is 3.72%.
Take `CNC(=O)CS(=O)(=O)Cc1coc(-c2ccc(OC)cc2)n1`: the Percent Effect was 12.8%.
For the compound `CC(C)CS(=O)(=O)CC(=O)N(C)Cc1ccc(OC(F)F)cc1`, the Percent Effect came out at 15.2%.
The same measure for `CN(Cc1ccccn1)C1COC2(CCN(Cc3cccnc3)CC2)C1` (centres undefined): 12.1%; for `COc1ccc(C2=C(C)C(N3CCc4ccccc4C3)=NS2(=O)=O)cc1`: 13.1%.
On to `Cn1c(C2CC2)nc2c1CCN(CC(=O)Nc1nncs1)C2`, for which the Percent Effect stood at 3.72%.
The result for `Cc1cccc(CN2CCN(Cc3ccccc3)CC(O)C2)n1` (centres undefined) reads 9.14%; that for `CCn1cc(CN2CCCN(C(=O)C3=NN(C)C(=O)CC3)CC2)cn1`, 13.7%.
The result for `O=C(CN1CCc2cncnc2C1)NCCOc1ccccc1` reads 0.592%; that for `Cc1ncsc1C(=O)N(C)CCc1ccncc1`, -1.84%.
The same measure for `N#Cc1cccc(CS(=O)(=O)NCC(O)Cc2ccccc2)c1` (centres undefined): 1.4%; for `Cc1ccc(-c2nc(CN3CCc4nn(C)c(=O)cc4C3)co2)cc1`: 17.1%.
Take `Cc1cc(C)n(CC2CCCN2CC(=O)N(C)C)n1` (centres undefined): the Percent Effect came to 9.19%.
Take `CN(C)S(=O)(=O)N1CCC(Oc2ccc(C#N)cc2)CC1`: the Percent Effect is 16.8%.
On to `CC(C)c1cc(NC(=O)CN2CCc3cncnc3C2)on1`, for which the Percent Effect stood at 4.39%.
Turning to `CCc1nc(CN(Cc2cccs2)CC2CCCO2)no1` (centres undefined), the Percent Effect worked out at 4.29%.
The same measure for `CCCN1CC(C(=O)Nc2ccccn2)CC1=O` (centres undefined): 9.31%.
Consider `Cc1cnn(CCNCc2ccc(F)cc2Cl)c1`, for which the Percent Effect was found to be 10.9%.
Consider `O=C(c1ccn(-c2cccc(F)c2)n1)N1CCCC(n2cccn2)C1` (centres undefined), for which the Percent Effect came out at 13.3%.
Consider `N#Cc1ccnc(N2CCN(C(=O)Cc3ccc4c(c3)CCO4)CC2)c1`, for which the Percent Effect was 13.4%.
